Reference: PubChem BioAssay (NCI)
Compounds without any hit were thinned out: in the full panel of roughly 83,000, 20% have a hit.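 Testing used 96-well plates and a 48-hour single-concentration exposure. Example: -40 means 40% of the starting cells died.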 Unmarked numbers belong to inactive results. The source made the active and inactive calls. The calls were made as follows: active = growth percent below 10; inactive = the rest.

What was measured:
Experiment in all cases: NCI-60 one-dose screen, 48 h (100 = growth as untreated, 0 = no growth, -100 = all killed)
[1] = system: HT29 colon; conditions: 10 µM unless noted
[2] = system: SNB-75 CNS; conditions: 10 µM unless noted
[3] = system: SNB-19 CNS; conditions: 10 µM unless noted
[4] = system: U251 CNS; conditions: 10 µM unless noted
[5] = system: PC-3 prostate; conditions: 10 µM unless noted
[6] = system: SK-MEL-5 melanoma; conditions: 10 µM unless noted
[7] = system: UACC-62 melanoma; conditions: 10 µM unless noted
[8] = system: LOX IMVI melanoma; conditions: 10 µM unless noted
[9] = system: SK-MEL-28 melanoma; conditions: 10 µM
[10] = system: SK-MEL-2 melanoma; conditions: 10 µM unless noted
[11] = system: SN12C renal; conditions: 10 µM unless noted
[12] = system: UO-31 renal; conditions: 10 µM unless noted
[13] = system: TK-10 renal; conditions: 10 µM unless noted
[14] = system: ACHN renal; conditions: 10 µM unless noted
[15] = system: CAKI-1 renal; conditions: 10 µM unless noted
[16] = system: A498 renal; conditions: 10 µM unless noted
[17] = system: CCRF-CEM leukemia; conditions: 10 µM unless noted
[18] = system: MOLT-4 leukemia; conditions: 10 µM unless noted
[19] = system: SR leukemia; conditions: 10 µM unless noted
[20] = system: EKVX NSCLC; conditions: 10 µM unless noted

| SMILES | growth [1] | growth [2] | growth [3] [%] | growth [4] | growth [5] [%] | growth [6] | growth [7] | growth [8] | growth [9] | growth [10] | growth [11] | growth [12] | growth [13] [%] | growth [14] | growth [15] | growth [16] | growth [17] | growth [18] | growth [19] | growth [20] [%] |
| --- | --- | --- | --- | --- | --- | --- | --- | --- | --- | --- | --- | --- | --- | --- | --- | --- | --- | --- | --- | --- |
| CCOC(=O)c1cc2c(n1Cc1cccc(OC)c1)-c1oncc1CCC2 | 10% | 7.49% (active) | 39.4 | 27.3% | 38.8 | 1.56% (active) | 31% | 33.7% | 47.8% | 36.9% | 56.7% | 16.7% | 48.1 | 47.3% | 29.6% | 6.51% (active) | 3.19% (active) | 35.8% | 10.1% | – |
| O=C(NCCCN1CCC(N2CCCCC2)CC1)C1=Cc2cc(Br)ccc2OC1 | 17.9% | 44.7% | 58.8 | 37% | 17.5 | 68% | 53.6% | 31.3% | 80.9% | 35.5% | – | 21.8% | 60 | 37.7% | 54.5% | 52.7% | 27.4% | 11.9% | 11.4% | – |
| NCCOc1ncccc1/C=C1\c2ccccc2-c2ccc(F)cc21 | 13% | 15.7% | 16 | 8.04% (active) | 42.5 | 25.1% | 34.8% | -11.5% (active) | 70.2% | – | 2.42% (active) | -17.5% (active) | 22.4 | -20.8% (active) | 12.8% | 18.9% | 6.8% (active) | 2.25% (active) | 9% (active) | 51.9 |
| COc1ccccc1N1C(=N)S/C(=C\c2ccc(OCc3ccccc3F)cc2)C1=O | 108% | 76% | 90.9 | 78.9% | 66.9 | 92.5% | 63.7% | 80.1% | 95% | – | 80.7% | 59.2% | 104 | 69.6% | 81.6% | 82% | 65.8% | 53% | 73.4% | – |
| CCOC(=O)c1c(Cl)c2c(n1Cc1ccccc1)-c1oncc1CCC2 | 25.8% | 69.1% | 83.2 | 64.5% | 65.6 | 53.1% | 49.2% | 66.7% | 44.7% | 52.7% | 63.9% | 72.4% | 98.9 | 65.8% | 59.5% | 56.9% | 59.7% | 52.6% | 0.79% (active) | – |
| Cc1ccc2cc3c(N)c4c(C)ccc(C)c4nc3nc2c1 | 4.73% (active) | 41.2% | 80.2 | -5.79% (active) | 63.9 | 11.8% | -73% (active) | -53.8% (active) | -80.6% (active) | -33.2% (active) | 63.9% | 10.4% | 66.6 | 60.8% | 7.98% (active) | 41.9% | 39.6% | 44.8% | -9.96% (active) | – |
| c1ccc2cc3c(Nc4ccc(N5CCOCC5)cc4)ccnc3cc2c1 | 98.1% | 101% | 94.3 | 94.7% | 81.8 | 89.6% | 95.6% | 96.6% | 111% | 101% | – | 81.2% | 107 | 94.8% | 92.8% | 77.6% | 77.4% | 78.1% | 81.3% | – |
| COc1ccc(C2c3ccc4ccccc4c3Oc3ncn(CCCn4ccnc4)c(=N)c32)cc1OC (centres undefined) | 20.7% | 84.4% | 79.2 | 61% | 52.6 | 63.7% | 69.1% | 35.9% | 68.2% | 81.4% | 61% | 38% | 52.6 | 67.4% | 60.7% | 40.3% | 42.1% | 61.9% | 26.9% | – |
| COc1cc(/C=C2\CCC/C(=C\c3cc(CN4CCCCC4)c(O)c(OC)c3)C2=O)cc(CN2CCCCC2)c1O | 13.3% | 89.8% | 80.7 | 70.1% | 82.7 | 92.6% | 91.5% | 66.9% | 93.6% | – | 72.5% | 58.3% | 115 | 83.8% | 106% | 90.9% | 45.7% | 49.8% | 6.77% (active) | 87.3 |
| O=C1C(Cl)=C(NCc2ccco2)C(=O)c2ccccc21 | 67.9% | 87.1% | 98.8 | 70.2% | 82.7 | -75.6% (active) | 76% | 16.2% | 106% | – | 90.1% | 97.3% | 110 | 93.8% | 93.9% | 89.8% | 24.4% | 91.1% | 63.9% | 110 |
| CCOC(=O)c1cc2c(n1Cc1cc(OC)cc(OC)c1)-c1oncc1CCC2 | 6.58% (active) | 16.3% | 28.5 | 17.3% | 33.2 | 1.12% (active) | 31.6% | 25.3% | 53.3% | 41.8% | 38.3% | 18.5% | 56.6 | 37.6% | 42.2% | -14.5% (active) | 9.16% (active) | 18% | 9.52% (active) | – |
| COc1ccc(C(O)(CCC(C)C)C(CN2CCOCC2)c2ccc(Cl)cc2)cc1 (centres undefined) | 9% (active) | 74.4% | 83.6 | 66.1% | 53.8 | 65.5% | 60.9% | 52.2% | 54.1% | 2.58% (active) | 70.6% | 62.8% | 86 | 57.4% | – | 110% | 34.2% | 34.2% | 10.7% | – |
| COc1nc2c(c(=O)n1C)N=C1c3ccccc3C(=O)C1C(c1ccccc1)N2 (centres undefined) | 104% | 84.6% | 91.7 | 89.2% | 115 | 88.7% | 78.6% | 83.4% | 90.5% | 81.2% | 95.4% | 78.9% | 107 | 94% | – | 89.1% | 103% | 76.5% | – | – |
| Cc1ccc(OCCCCCCNCCO)c(C)c1 | 22.4% | 31.1% | 14.5 | 3.86% (active) | 16 | -58.3% (active) | -42% (active) | -1.77% (active) | 15.5% | 2.48% (active) | 7.94% (active) | -21% (active) | 28.9 | 15.3% | -8.91% (active) | 35.3% | 7.2% (active) | 10.6% | 11.2% | – |
| Cc1cc(Nc2ccc(OCc3ccccc3)cc2)nc2cc(O)ccc12 | 2.05% (active) | 81.6% | 70.5 | 10.2% | 53.5 | 9.21% (active) | 71.7% | 13.3% | 59.2% | 70.4% | 78.2% | 44.9% | 73.4 | 73.8% | 72.3% | 95.8% | 8.27% (active) | 26% | -17.5% (active) | – |
| O=C(NN1C(=O)CSC1c1ccc(Cl)cc1)c1[nH]c2ccc(F)cc2c1-c1ccccc1 (centres undefined) | 19.2% | 59.2% | 64.2 | 49.6% | 42.7 | 75% | 48.7% | 60.9% | 101% | – | – | 36.3% | 66.9 | 43.8% | 32.1% | 84.3% | 34.3% | 34.1% | 48.9% | 49.3 |
| COc1ccc(-n2c(C(O)c3ccccc3)n[nH]c2=S)cc1 (centres undefined) | 113% | 89.6% | 99.7 | 91.2% | 120 | 107% | 88.2% | 91.4% | 115% | 96.7% | 88.2% | 79.6% | 101 | 95.5% | – | 103% | 98.4% | 83.4% | – | – |
